Screening results as filed in PubChem.
RTF Ca sens act: increases calcium sensitivity of human cardiac regulated thin filaments; P19429+P45379; IANBD-labeled TnC RTF fluorescence at EC20 calcium; 0% EC20 calcium, 100% full calcium; activation, % at 7.2 µM; 0.24% of 340,000 active; AID 493008;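 active = activation above the mean over all tested compounds plus 3 SD, cut at about 30% in these data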;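 also: rise in fluorescence read as greater calcium sensitivity of cardiac thin filaments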
TMEM16A inh: blocks the mouse calcium-activated chloride channel TMEM16A; Q8BHY3; AID 588511; HEK293 TMEM16A/YFP iodide influx fluorescence, ionomycin; normalized B-score (activity score, 25-100; higher = stronger inhibition) at 10 µM; 1.2% of 310,000 active;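 active = ratio plate-corrected score three or more library SD toward inhibition, starting fluorescence score within five deviations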;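 also: score derived from kinetic fluorescence span divided by baseline fluorescence per well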
Target sequence (Q8BHY3 whole entry, looked up): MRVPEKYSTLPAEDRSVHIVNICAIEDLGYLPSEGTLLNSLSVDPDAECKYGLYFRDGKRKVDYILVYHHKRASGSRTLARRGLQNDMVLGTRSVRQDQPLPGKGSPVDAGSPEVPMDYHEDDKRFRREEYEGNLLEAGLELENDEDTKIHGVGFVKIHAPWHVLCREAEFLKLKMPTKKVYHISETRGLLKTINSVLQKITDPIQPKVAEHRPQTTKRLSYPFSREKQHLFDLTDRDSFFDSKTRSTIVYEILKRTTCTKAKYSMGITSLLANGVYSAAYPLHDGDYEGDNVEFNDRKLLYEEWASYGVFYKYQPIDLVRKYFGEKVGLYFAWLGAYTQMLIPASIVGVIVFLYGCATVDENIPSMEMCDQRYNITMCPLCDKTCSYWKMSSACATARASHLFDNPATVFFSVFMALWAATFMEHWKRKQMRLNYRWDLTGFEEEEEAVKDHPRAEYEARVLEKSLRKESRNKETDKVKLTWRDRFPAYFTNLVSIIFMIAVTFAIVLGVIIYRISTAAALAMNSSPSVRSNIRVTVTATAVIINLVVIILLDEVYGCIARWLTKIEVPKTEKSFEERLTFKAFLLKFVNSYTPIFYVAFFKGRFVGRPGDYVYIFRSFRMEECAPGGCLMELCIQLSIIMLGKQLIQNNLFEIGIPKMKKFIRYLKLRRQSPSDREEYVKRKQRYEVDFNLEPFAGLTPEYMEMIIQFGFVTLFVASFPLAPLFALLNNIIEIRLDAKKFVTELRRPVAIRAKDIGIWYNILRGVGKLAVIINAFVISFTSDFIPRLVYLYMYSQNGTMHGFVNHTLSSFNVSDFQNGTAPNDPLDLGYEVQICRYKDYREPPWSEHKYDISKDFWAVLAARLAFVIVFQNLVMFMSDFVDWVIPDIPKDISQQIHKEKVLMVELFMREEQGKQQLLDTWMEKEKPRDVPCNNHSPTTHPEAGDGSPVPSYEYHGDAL
Cardiac RTF inh: cardiac RTF calcium desensitization; inhibition, % at 7.15 µM; IANBD-labeled cardiac RTF, Ca2+ fluorescence; 0.12% of 340,000 active; AID 493244; P19429+P45379;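 active = inhibition above the mean inhibition of all tested compounds plus 3 SD, cut at about 17% in these data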;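 also: assay run at fixed EC70 calcium of 1.6 mM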
TMEM16A act: activates or potentiates the mouse TMEM16A chloride channel; Q8BHY3; HEK293 TMEM16A/YFP-H148Q/I152L, iodide quench fluorescence; hits give low values; B-score at 10 µM; 0.3% of 340,000 active;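 active = fluorescence-ratio B-score plate-corrected deviation score at least 3 library SD below zero, with starting fluorescence score within 5 deviations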;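 also: channel opened by trigger with iodide after compound preincubation; score built on the fluorescence ratio of max minus min over baseline; more negative score means more quench and so TMEM16A activation or potentiation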
CRFR2-BP ag: agonists of human CRF-binding protein/CRF-R2 receptor complex; HEK293 CRF-R2/CRF-BP, calcium dye fluorescence (FLIPR); percent of saturating CRF peptide response; activation, % at 13.2 µM; 0.46% of 350,000 active;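 active = activation of at least 50%, plus an integration ratio under a set limit after plate pattern correction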;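 also: plate controls were neutral control wells without compound for no effect and CRF at EC100 for full effect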
CRFR2-BP antag: blocks CRF-induced signaling of the CRF-BP/CRF-R2 complex. HEK293 CRF-R2/CRF-BP, CRF-induced calcium fluorescence. inhibition, % at 11.8 µM. 0.59% of 350,000 active;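 active = inhibition of the ligand-induced calcium signal above about 50% at the single tested concentration, limit read from the data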
* hit, by the source's call; i = inactive; nt = not tested or not shown. Sampled rows, rich in hits. Any-hit rate of the full collection: about 2.4%.

SMILES | RTF Ca sens act | TMEM16A inh | Cardiac RTF inh | TMEM16A act | CRFR2-BP ag | CRFR2-BP antag
CCOC(=O)C1=C(c2ccccc2)NC(=O)NC1c1ccc(O)c(OCC)c1 (stereo not drawn) | -6 | i | -7 | i | 2 | -13
CCCCN(C(=O)c1ccc(NC2CC2)c([N+](=O)[O-])c1)c1c(N)n(CCCC)c(=O)[nH]c1=O | -19 | nt | -2 | i | 0 | -2
COC(=O)c1cccc(N/C=C(\[N+](=O)[O-])S(=O)(=O)c2ccccc2)c1 | -3 | i | -4 | i | 1 | 2
CCN(CCCNC(=O)C1CCC(=O)N1C(C)C)c1cccc(C)c1 (stereo not drawn) | 2 | i | -14 | i | 0 | 4
COc1ccc(-c2cccc(CCC(=O)N3CCN(c4cc(C)ccc4C)CC3)c2)cc1 | 0 | nt | 0 | nt | 2 | 1
COC(=O)C1(Cc2cc(-c3ccc(OC)cc3OC)no2)CCN(C(=O)OC(C)(C)C)CC1 | -4 | 25* | -18 | i | 1 | 24
COc1ccc(Nc2cc3n(c(=O)n2)CCc2cc(OC)c(OC)cc2-3)cc1 | -3 | i | -3 | i | 1 | 32
COc1ccc(OC)c(/C=C2\N=C(c3ccccc3)OC2=O)c1 | 17 | i | -8 | i | 104* | -84
CCOc1ccc(CNC2CCCCCCC2)cc1OC | -2 | i | 0 | i | 0 | 1
COc1cc2c(cc1OC)CN(c1ccc(F)cc1[N+](=O)[O-])CC2 | -3 | i | 3 | i | -5 | -11
COc1ccc([C@H]2Oc3cc(O)cc(O)c3C(=O)C2[C@@H]2C(=O)c3c(O)cc(O)cc3O[C@@H]2c2ccc(OC)cc2)cc1 (stereo partly drawn) | nt | 100* | nt | nt | 0 | 5
CC(NCC(=O)Nc1ccccc1C(=O)NC1CC1)c1cccc(Cl)c1 (stereo not drawn) | 3 | nt | -11 | i | 0 | 66*
Cc1ccc(S(=O)(=O)NCc2ccccc2)cc1C(=O)NCC(C)(C)N1CCOCC1 | -3 | i | 2 | i | 0 | 17
O=c1c2ccccc2nc2n1C(CBr)CS2 (stereo not drawn) | -1 | i | -11 | i | -1 | 4
COC(=O)CSc1nnc2c3c4c(sc3nc(-n3nc(C)cc3C)n12)COC(C)(C)C4 | -2 | i | 1 | i | 1 | -5
O=C(O)CC1=C(O)C(=O)N(c2ccccc2)C1c1ccc(Br)cc1 (stereo not drawn) | 5 | i | -6 | -13* | 2 | 7
CCOc1cc(C(c2c(C)[nH][nH]c2=O)c2c(C)[nH][nH]c2=O)ccc1OS(=O)(=O)c1ccccc1 | 3 | i | -12 | i | -1 | 7
O=C1C2C3CC(C2C(=O)N1c1cccc(Cl)c1)[C@H](O)C3O (stereo partly drawn) | -2 | i | 2 | i | 1 | -12
Cc1c(-n2cc(C(=O)c3ccccc3O)cc(C#N)c2=O)c(=O)n(-c2ccccc2)n1C | 12 | i | -3 | i | 139* | 23
O=C(Cn1nnc(-c2ccccc2)n1)NNC(=O)c1ccco1 | -1 | i | 8 | i | 0 | 3
COc1cc(OC)c(NS(=O)(=O)c2cccc(C(=O)OCC(=O)NCC3CCCO3)c2)cc1Cl (stereo not drawn) | -2 | i | 3 | -7.8* | -2 | 4
O=C(NC(=S)Nc1ccc(F)cc1)c1ccc2c(c1)OCCO2 | -5 | i | -17 | i | 93* | -195
C#CCOCCOCCOCCNc1nc(N2CCN(C(=O)CCCCCCCCCCNC(=O)[C@H]([C@@H](C)CC)n3cc(CCCCN=C(N)N)nn3)CC2)nc(N2CCN(C(=O)CCCCCCCCCCNC(=O)[C@H](CO)n3cc(CCCCCN)nn3)CC2)n1 | -4 | 100* | 11 | -20* | 76* | -189
Cc1ccc2[nH]cc(/C=C/c3cc[n+](C)cc3)c2c1 | 230* | i | -243 | i | 45 | -37
CN(C)C(CNC(=O)c1cc(S(=O)(=O)N2CCOCC2)ccc1Cl)c1cccs1 (stereo not drawn) | -6 | nt | -1 | i | 0 | 2
SMILES | RTF Ca sens act | TMEM16A inh | Cardiac RTF inh | TMEM16A act | CRFR2-BP ag | CRFR2-BP antag
COc1ccc(-n2c(C)cc(/C=C3/SC(=S)N(C)C3=O)c2C)cc1 | 3 | i | -2 | i | 58* | -47
CSc1nnc(N2C(=O)C(O)=C(C(=O)c3ccco3)C2c2ccc(F)cc2)s1 (stereo not drawn) | 2 | i | -22 | -6.6* | 13 | 19
CC1CCN(S(=O)(=O)c2nnc(NC(=O)c3cccc(Cl)c3)s2)CC1 | -2 | i | 1 | i | 13 | 60*
CCCC1=NN2C(=N)/C(=C\c3cc(C)n(-c4cc(C)cc(C)c4)c3C)C(=O)N=C2S1 | -10 | i | -8 | i | 51* | -60
CCCOC(=O)Nc1sc2c(c1C(N)=O)CCCC2 | -4 | i | 1 | i | 0 | -2
Cc1noc(C)c1NC(=O)Nc1ccc2c(c1)C(=O)N([C@H](C)CO)C[C@H](C)[C@@H](CN(C)S(=O)(=O)c1ccc(F)cc1)O2 | 9 | nt | -5 | i | 2 | 70*
CCN1C[C@@H]2[C@@H]3C(=O)N(Cc4ccccc4)C(=O)[C@@H]3[C@](Cc3ccccc3)(C(=O)OC)N2C1=NC | -2 | nt | -4 | nt | -1 | -2
COc1cccc2c1Oc1ncccc1N(C(=O)CCC(=O)NCc1cccc(C)c1)C2 | 2 | i | -5 | i | -1 | -4
Cc1ccccc1CN1CCN(CCCc2ccccc2)C(CCO)C1 (stereo not drawn) | -5 | i | 3 | i | 5 | -14
CSc1ccccc1C(=O)N1CCN(S(=O)(=O)c2sc(C(=O)O)c(C)c2C(=O)O)CC1 | 1 | nt | -9 | i | 1 | 84*
COc1ccc(-n2nnnc2CNC(=O)c2ccc3c(c2)OCO3)cc1 | 0 | i | -2 | i | -2 | 12
Cc1ccc(S(=O)(=O)c2c(C)nn(C(C)(C)C)c2OC(=O)C2CCCC2)cc1 | 3 | 25* | 1 | i | 4 | 1
O=C(Cn1cccc1C(=O)c1ccccc1)NCc1ccc(F)cc1 | -2 | i | 7 | i | -1 | -12
COc1cc(C2C(C#N)=C(N)Oc3cc(N(C)C)ccc32)cc2c1OCO2 (stereo not drawn) | 13 | i | -27 | i | 158* | -193
Cc1ccc(NC(=O)CSc2nc3ccccc3c(=O)n2CCCC(=O)NCCCN2CCOCC2)cc1 | 1 | i | -2 | i | 3 | 72*
COC(=O)C1(Cc2cc(-c3cccc(Br)c3)no2)CCN(C(=O)OC(C)(C)C)CC1 | 0 | i | -11 | i | 1 | 13
COc1cc(/C=C2\SC(=O)N(c3ccccc3Cl)C2=O)cc([N+](=O)[O-])c1O | -3 | nt | 9 | i | -1 | 88*
Cc1cccc(C(=O)Nc2scc(-c3ccc(Br)cc3)c2C(=O)O)c1 | -11 | i | -4 | i | 1 | 50*
